Mcl1 Noxa PPI = Mcl-1/Noxa binding inhibitors, primary screen, biochemical, TR-FRET, 1536-well; TR-FRET Mcl-1/Noxa peptide binding, 2 h; inhibition, % at 21.7 µM; 1.5% of 220,000 active; AID 1022, 2008;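 active = compounds that cut the protein-peptide binding signal by more than 50% relative to plate controls in a single-dose test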;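 note: His-tagged Mcl-1 with rhodamine Noxa BH3 peptide and terbium anti-His antibody; 0% = Mcl-1 plus Noxa peptide wells and 100% = peptide-only wells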
Target sequence (Q07820 whole entry, looked up): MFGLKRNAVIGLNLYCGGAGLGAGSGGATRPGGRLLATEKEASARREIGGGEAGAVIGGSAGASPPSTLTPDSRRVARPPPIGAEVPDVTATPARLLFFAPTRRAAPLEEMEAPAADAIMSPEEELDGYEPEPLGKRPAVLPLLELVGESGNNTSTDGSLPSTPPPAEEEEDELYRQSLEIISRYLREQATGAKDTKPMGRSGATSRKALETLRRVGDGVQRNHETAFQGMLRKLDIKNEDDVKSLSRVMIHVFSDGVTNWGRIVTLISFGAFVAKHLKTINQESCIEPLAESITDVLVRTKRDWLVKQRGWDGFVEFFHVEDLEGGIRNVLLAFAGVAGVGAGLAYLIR
Bcl-xL primary = inhibitors of human Bcl-xL, primary screen, biochemical, fluorescence polarization, HTS. 0.7% of 320,000 active. GST-Bcl-xL / FITC-Bim BH3 peptide fluorescence polarization. Bcl-2-like protein 1 (Homo sapiens), Q07817. inhibition, % at 10.9 µM;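 active = inhibition above the mean of all tested compounds plus 3 SD, cutoff set per campaign, cut at about 30% in these data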;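 note: 0% = DMSO wells and 100% = unlabeled Bim-BH3 peptide competitor; inhibitors lower millipolarization by displacing the labeled peptide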
Bim-Mcl-1 = inhibitors of Bim peptide binding to Mcl-1, primary screen, biochemical, bead-based flow cytometry, multiplex. Induced myeloid leukemia cell differentiation protein Mcl-1 (Homo sapiens), Q07820. Bim peptide-Mcl-1 binding. inhibition, % at 10 µM. 0.1% of 190,000 active. AID 1009, 2008; in the data active = inhibition above about 40%;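 note: 0% = no compound tracer wells and 100% = peptide blocker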
Mcl1 Bid PPI = Mcl-1/Bid binding inhibitors, primary screen, biochemical, TR-FRET, 1536-well; Induced myeloid leukemia cell differentiation protein Mcl-1 (Homo sapiens), Q07820; TR-FRET Mcl-1/Bid-Dy647 peptide binding; inhibition, % at 21.7 µM; 0.97% of 220,000 active;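 active = compounds that cut the binding signal by more than half at the single screening dose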;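 note: His-tagged Mcl-1 with europium anti-His antibody binding Bid BH3 peptide; 0% = Mcl-1 plus peptide wells and 100% = peptide-only wells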
MCL1-BIM inh = inhibitors of MCL1 binding to BIM-BH3, primary screen, biochemical, fluorescence polarization | Induced myeloid leukemia cell differentiation protein Mcl-1 (Homo sapiens), Q07820 | GST-MCL1 / FITC-Bim-BH3 fluorescence polarization | inhibition, % at 10.9 µM | 0.68% of 320,000 active;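 active = inhibition above the mean inhibition of all tested compounds plus 3 SD, set per campaign, cut at about 40% in these data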;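 note: 0% = DMSO wells and 100% = unlabeled Bim-BH3 peptide control; higher means more loss of mP so more displacement of Bim peptide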
GLD-1 RNA inh = GLD-1/TGE RNA complex disruptors, primary screen, biochemical, fluorescence polarization. Female germline-specific tumor suppressor gld-1 (Caenorhabditis elegans), Q17339. purified GLD-1 + fluorescein TGE RNA. inhibition, % at 5.96 µM. 0.44% of 320,000 active. AID 2280, 2010;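 active = percent inhibition above a per-plate cutoff, the plate mean of test compounds plus 3 SD, cut at about 30% in these data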;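 note: 0% = DMSO wells with GLD-1 and probe and 100% = wells lacking GLD-1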
BCLXL inh confirm = Bcl-xL inhibitors blocking Bim BH3 binding, confirmation, counter-screen for MCL1 inhibitor project, biochemical, fluorescence polarization | AID 2166, 2009 | inhibition, % at 10.9 µM | GST-Bcl-xL / FITC-Bim BH3 peptide FP binding | 54% of 1,700 active | shares compounds with MCL1-BIM inh;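 active = inhibition above a cutoff equal to the mean inhibition of all tested compounds plus 3 SD, cut at about 30% in these data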;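 note: 0% = DMSO wells and 100% = unlabeled Bim BH3 control peptide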
MCL1 BIM confirm = inhibitors of MCL1 binding to BIM-BH3, confirmation, biochemical, fluorescence polarization, triplicate; shares compounds with MCL1-BIM inh; GST-MCL1 / FITC-Bim-BH3 fluorescence polarization; inhibition, % at 10.9 µM; 61% of 1,700 active; AID 2168, 2009;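 active = inhibition above the average of all tested compounds plus 3 SD, cut at about 40% in these data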;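 note: 0% = DMSO wells and 100% = unlabeled Bim-BH3 control peptide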
* marks the source's active call; other numbers are inactive results; / = not tested or not shown; + = active, no number; ! = a repeat was not active. A selection: hits, their analogues and other compounds. The true share with any hit is near 2.3%.

SMILES	Mcl1 Noxa PPI	Bcl-xL primary	Bim-Mcl-1	Mcl1 Bid PPI	MCL1-BIM inh	GLD-1 RNA inh	BCLXL inh confirm	MCL1 BIM confirm
Cc1ccc(N=Cc2nc(-c3ccc(C)cc3)oc2O)cc1	-11	/	-2	-2	/	/	/	/
CC1(C)Cc2c(C#N)c(N)sc(=S)c2CS1	41	57*	2	-16	71*	47*	71*	88*
CCn1c(SCC(=O)c2c(N)n(C3CC3)c(=O)[nH]c2=O)nc2cc(S(N)(=O)=O)ccc21	/	-10	/	/	-5	2	/	/
O=C(O)Cc1c[nH]c2cccc(O)c12	81*	12	0	23	45*	5	15	32
C/C(=N\NC(=O)c1cc(O)cc(O)c1)c1ccc(NC(=O)Cc2ccccc2)cc1	/	32*	/	/	78*	6	46*	93*
O=C(CSc1nnc(Cc2ccccc2)n1Cc1ccccc1)NCc1ccco1	-7	5	-4	-10	-8	1	/	/
CC1(C)CC(=O)C2=C(C1)OC(N)=C(C#N)C2c1cc2c(cc1[N+](=O)[O-])OCO2 (stereo unspecified)	25	186*	-6	-49	+	141*	108*	132*
Oc1ccc(/C=N/Nc2ncnc3c2ncn3Cc2ccccc2)cc1O	24	7	-4	-61	57*	3	11	33
COC(=O)c1cc2sc(Cl)cc2n1CC(=O)Nc1ccc(OC)c(OC)c1OC	5	2	2	1	-3	7	/	/
CC(C)(O)C(=O)N=Nc1c(O)[nH]c2ccccc12	-11	-1	-5	5	-2	4	/	/
Cc1cccc(N2C(=O)C(Oc3ccc(Cl)cc3Cl)C2C=O)c1C (stereo unspecified)	0	-2	-4	-18	-7	-10	/	/
CN1CCc2cccc3c2[C@H]1Cc1ccc(O)c(O)c1-3	88*	36*	7	-65	56*	7	42*	70*
O=C(CN1C(=O)NC2(CCCCC2)C1=O)Nc1ccc(F)cc1	13	-6	2	-7	-1	-2	/	/
Cc1cc2ccccc2n1CCNC(=O)C1CCCC1	-7	27	-2	-19	24	17	/	/
COc1cccc(OC)c1C(=O)Nc1ccccc1C(=O)N1CCCCCC1	/	4	/	/	2	-2	/	/
CN(Cc1ccc(Br)cc1)C(=O)CCN1C(=O)c2cccc([N+](=O)[O-])c2C1=O	/	1	/	/	-6	1	/	/
NC(=O)NC(=O)COC(=O)/C=C/c1cccs1	-5	-5	/	-15	0	-1	/	/
N#CC1=C(N)Oc2cc(N)ccc2C1c1ccc(F)cc1F (stereo unspecified)	/	55*	/	/	54*	4	23	23
COCCN1C=C2C(=O)C(C)(OC(=O)CCC(=O)OC)C(=O)C=C2C=C1C1CC1 (stereo unspecified)	6	29	/	-117	30	23	/	/
C/C=C/C=C/[C@H]1Cc2cc(O)cc(O)c2O1	56*	60*	/	-146	67*	88*	57*	83*
CCc1nn(CCCC(=O)N2CCN(c3cccc(C)c3C)CC2)c(=O)c2cc3occc3n12	/	7	/	/	1	4	/	/
NC(=O)C1(c2ccccc2)OC1c1ccccc1 (stereo unspecified)	/	5	/	/	9	-6	/	/
COc1ccc(Cl)cc1NC(=O)Cn1c(NCCO)nc2ccccc21	12	1	-4	-21	-2	9	/	/
c1ccc(Nc2nc3ccccc3n3nnnc23)cc1	1	36*	-2	-5	61*	5	34*	33

Source: PubChem BioAssay (several laboratories)
